Experimental data as given in PubChem BioAssay AID777 (Sanford-Burnham Center for Chemical Genomics, 2007).
Out of some 96,000 compounds screened, about 19,000 (20%) were called active. A selection follows. Values without a mark were called inactive.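 The calls were made as follows: active = blocking of liver enzyme CYP2C9 beyond about 50% at 5 µM (limit read from the data); inactive = the rest.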

The compounds below were run against Cytochrome P450 2C9 (Homo sapiens) (UniProt P11712) (assay: blockers of cytochrome P450 2C9 activity – biochemical, luminescence, ADME assay, primary screen (AID 777)). Details: CYP2C9 Supersomes, luciferin-H conversion, at 5 µM, active compounds read high.
Sequence of Cytochrome P450 2C9 (Homo sapiens) (P11712 whole entry, looked up): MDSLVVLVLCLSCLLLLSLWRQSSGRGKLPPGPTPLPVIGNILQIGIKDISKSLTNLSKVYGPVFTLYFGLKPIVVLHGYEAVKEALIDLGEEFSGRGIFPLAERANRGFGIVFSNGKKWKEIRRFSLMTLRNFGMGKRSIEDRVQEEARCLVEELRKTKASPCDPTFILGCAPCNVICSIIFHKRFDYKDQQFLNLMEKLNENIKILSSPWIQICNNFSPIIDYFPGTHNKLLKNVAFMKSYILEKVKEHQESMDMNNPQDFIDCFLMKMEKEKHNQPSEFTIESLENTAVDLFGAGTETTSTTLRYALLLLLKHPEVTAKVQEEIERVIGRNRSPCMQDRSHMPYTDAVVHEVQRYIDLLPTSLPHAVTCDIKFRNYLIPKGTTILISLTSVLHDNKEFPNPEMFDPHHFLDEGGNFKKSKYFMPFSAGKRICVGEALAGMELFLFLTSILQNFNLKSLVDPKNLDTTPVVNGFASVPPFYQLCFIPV

SMILES	inhibition
O=C(Nc1cc(=O)[nH]c2ncnn12)c1ccccc1Cl	5.6%
Cc1csc(=NC(=O)c2ccccc2)n1CCO	32.3%
O=C(Nn1cc(C(=O)N2CCN(c3ccccc3F)CC2)c2ccccc2c1=O)c1cnccn1	20.7%
O=C(CN1C2CCC1CC(NC(=O)C1CC1)C2)NCc1ccccc1 (centres undefined)	-10.9%
COC(=O)C1C(=O)NCC1c1ccc(OC)cc1 (centres undefined)	-19.7%
CCCCNC(=O)C1CCCN(S(=O)(=O)c2ccc(S(=O)(=O)NCC(C)C)cc2)C1 (centres undefined)	46%
CC(C)N(C(=O)COC(=O)c1ccccc1C(=O)N1CCN(c2ccc(F)cc2)CC1)C(C)C	39.5%
Cn1c(Cc2cccc3ccccc23)nnc1SCC(=O)N1CCN(c2cccc(Cl)c2)CC1	-15.6%
CC(C)(CNC(=O)c1cc(=O)[nH]c2ccccc12)N1CCOCC1	8%
CC(C)c1ccc(-c2nn[nH]n2)cc1	9.2%
Cc1nc(-c2ccccc2)sc1-c1nc(-c2ccccc2)ncc1S(=O)(=O)c1ccccc1	37.8%
COc1cccc(N(CC(=O)NC2CCCC2)C(=O)Cn2nnc(-c3ccc(C)cc3)n2)c1	59.1% (active)
O=C1c2cccnc2C(Nc2ccc(S(=O)(=O)N3CCCCCC3)cc2)N1Cc1ccccc1 (centres undefined)	53.4% (active)
CCOc1cc(/C=N/O)cc(Br)c1OC	17.9%
CCN(CC)C(=O)CSc1nnc(C2CCCCC2)o1	5.7%
CCN(CC)CCNC(=O)CCCCCn1c(=O)[nH]c2cc(C(=O)OC)ccc2c1=O	2.6%
CCOCCCNC(=O)C(NC(=O)c1ccc(=O)[nH]c1)c1ccc(C)cc1 (centres undefined)	16.2%
CCOC(=O)C1=C(C)NC(=O)N(C(C)=O)C1c1ccc(Cl)cc1 (centres undefined)	74.3% (active)
COC(=O)C1=C(N)Oc2cc(C)oc(=O)c2C1c1cccnc1 (centres undefined)	37.9%
CCCCCCNC(=O)CSc1nccn1Cc1ccccc1	77.3% (active)
COc1ccc(C(=O)CN2C(=O)NC(C)(c3ccc(C)cc3)C2=O)cc1OC (centres undefined)	17.2%
CSc1nc(C)nc2c1c(=O)n(C)c(=O)n2C	-6.6%
COc1ccc(/C(O)=C2\C(=O)C(=O)N(Cc3ccco3)C2c2ccc(OC)cc2OC)cc1 (centres undefined)	21.7%
CCOCCCNC(=O)C(NC(=O)CNC(=O)c1ccccc1)c1ccc(C)cc1 (centres undefined)	-22.9%
CCOC(=O)c1sc(=S)n2c1[nH]c(=O)c1ccc(C(=O)OC)cc12	42.1%
CCOC(=O)CSc1nc2c(c(=O)n(C)c(=O)n2C)n1Cc1ccccc1F	60.5% (active)
Fc1ccc(CSc2nnc(-c3cc4c(s3)-c3ccccc3CC4)o2)cc1	52.4% (active)
Cn1nnnc1SCC(=O)N1CCN(Cc2ccccc2)CC1	1.6%
CC(C)CNC(=S)NNC(=O)c1ccccc1OC(F)F	3.6%
